From ChEMBL document CHEMBL3433997, “St. Jude Leishmania screening dataset” (2016)

Key:
Type in all cases: functional
[1] = biological target: Solute carrier family 2, facilitated glucose transporter member 1 (Homo sapiens) (UniProt P11166); experiment: ST_JUDE_LEISH: Cytotoxicity at 2uM final concentration against transgenic Leishmania Mexicana promastigotes LmGLUT1 that are glucose transport deficient and complemented with the human glucose transporter GLUT1. Activity is measured by DNA content using SYBR green in vitro
Solute carrier family 2, facilitated glucose transporter member 1 (Homo sapiens), sequence (P11166 whole entry): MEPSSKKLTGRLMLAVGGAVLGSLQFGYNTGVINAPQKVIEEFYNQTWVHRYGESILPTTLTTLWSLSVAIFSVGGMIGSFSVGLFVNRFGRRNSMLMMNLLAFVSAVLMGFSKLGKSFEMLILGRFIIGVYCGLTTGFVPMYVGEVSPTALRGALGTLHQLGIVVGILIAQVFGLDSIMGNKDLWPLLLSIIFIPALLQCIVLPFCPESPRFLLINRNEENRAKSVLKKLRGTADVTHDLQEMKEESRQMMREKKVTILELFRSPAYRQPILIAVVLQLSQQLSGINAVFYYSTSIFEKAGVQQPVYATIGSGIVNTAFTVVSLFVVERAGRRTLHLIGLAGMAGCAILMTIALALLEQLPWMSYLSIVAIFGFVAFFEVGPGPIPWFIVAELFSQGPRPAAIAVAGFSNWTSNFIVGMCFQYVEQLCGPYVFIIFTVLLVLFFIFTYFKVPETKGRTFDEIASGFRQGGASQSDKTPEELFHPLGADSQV

[2] = biological target: Hexose transporter 1 (Plasmodium falciparum) (UniProt O97467); experiment: ST_JUDE_LEISH: Cytotoxicity at 2uM final concentration against transgenic Leishmania Mexicana promastigotes LmPfHT that are glucose transport deficient and complemented with the Plasmodium falciparum hexose transporter. Activity is measured by DNA content using SYBR green in vitro
[3] = biological target: Glucose transporter (Leishmania mexicana) (UniProt O61059); experiment: ST_JUDE_LEISH: Cytotoxicity at 2uM final concentration against transgenic Leishmania Mexicana promastigotes LmGT2 that are glucose transport deficient and complemented with the L. Mexicana glucose transporter 2. Activity is measured by DNA content using SYBR green in vitro

Cc1cccc(Nc2c(-c3cc(Br)ccc3O)nc3ncccn23)c1
inhibition [1]: 0.12% | inhibition [2]: -0.3% | inhibition [3]: -1.33%

COc1cccc(CNC(=O)[C@@H]2CN(C(=O)c3ccccc3)CCN2)c1
inhibition [1]: -0.92% | inhibition [2]: 0.03% | inhibition [3]: 0.71%

NC1CCN(Cc2cccc(-c3ccc(-c4nc5cc(C(F)(F)F)ccc5[nH]4)cc3)c2)C1 (centres undefined)
inhibition [1]: 0.52% | inhibition [2]: 5.22% | inhibition [3]: 2.71%

COc1ccc(Cl)cc1NC(=O)C(C)Nc1ccc(-c2ccccc2)cc1 (centres undefined)
inhibition [1]: 2.84% | inhibition [2]: 2.75% | inhibition [3]: 5.12%

COc1ccc(C(=O)NCC(C)(C)c2nc(-c3ccc(Cl)c(O)c3)c(-c3ccncc3)[nH]2)cc1OCCN(C(C)C)C(C)C
inhibition [1]: -1.11% | inhibition [2]: -0.86% | inhibition [3]: -1.98%

N#Cc1ccc(-c2ccc(C(=O)NCC3CCN(CCN4CCC(c5ccc6c(c5OCC(N)=O)CCCC6)CC4)CC3)cc2)cc1
inhibition [1]: -0.38% | inhibition [2]: -0.09% | inhibition [3]: 2.54%

COc1ccccc1C1CCN(Cc2csc(NC(=O)c3ccc(-c4ccc(C(F)(F)F)cc4)cc3)n2)CC1
inhibition [1]: 7.33% | inhibition [2]: 6.58% | inhibition [3]: 3.56%

O=C(/C=C/c1ccc(Cl)c(Cl)c1)NCCCCCN1CCC(NC(=O)Nc2ccc(OC(F)F)cc2)CC1
inhibition [1]: -1.59% | inhibition [2]: -0.5% | inhibition [3]: 5.2%

COc1ccc(-n2c(=O)c3c(n4c(SC(C)C)nnc24)-c2ccccc2CC32CCCCC2)cc1
inhibition [1]: 1.32% | inhibition [2]: 1.21% | inhibition [3]: 0.1%

Fc1cccc(C=NN=c2cc[nH]c3ccccc23)c1
inhibition [1]: 9.03% | inhibition [2]: 6.41% | inhibition [3]: 6.88%

Cc1ccc(NC(=O)c2cccc(CN3CCCN(Cc4cccc(O)c4)CC3)c2)cc1F
inhibition [1]: 7.48% | inhibition [2]: 8.09% | inhibition [3]: 1.34%

COc1ccc(-c2ccccc2CNc2nc(NCCc3ccc(O)cc3)nc(N3CCNCC3)n2)cc1
inhibition [1]: -2.91% | inhibition [2]: -0.55% | inhibition [3]: 0.12%

CCCc1c(Cl)cc(CNCCCNc2nc3ccncc3[nH]2)cc1Cl
inhibition [1]: 1.35% | inhibition [2]: 3.89% | inhibition [3]: 1.39%

O=C(Nc1ccc(Oc2ccc(OC(F)(F)F)cc2)cc1)c1ccco1
inhibition [1]: 2.92% | inhibition [2]: 1.49% | inhibition [3]: -0.53%

COc1ccc(Cl)cc1-c1nc(C(=O)NCCN2CCCCC2)c(C(C)C)s1
inhibition [1]: -3.64% | inhibition [2]: -0.2% | inhibition [3]: 3.06%

CCN1CCN(CCCNc2c3ccccc3nc3ccccc23)CC1
inhibition [1]: 65.5% | inhibition [2]: 55.3% | inhibition [3]: 39.1%

COc1cc(Nc2ncc3c(C)nc(-c4cccc(Nc5ccc(CN6CCS(=O)(=O)CC6)cc5)c4)n3n2)cc(OC)c1OC
inhibition [1]: 14% | inhibition [2]: 5.79% | inhibition [3]: 3.49%

O=C(Nc1cccc(-c2cccc(-c3nc4cc(C(F)(F)F)ccc4[nH]3)c2)c1)c1csnn1
inhibition [1]: 12.8% | inhibition [2]: 9.97% | inhibition [3]: 9.43%

O=C(/C=C/c1ccc(Cl)c(Cl)c1)N1CCC(CCCN2CCC(c3c[nH]c4ccc(O)cc34)CC2)CC1
inhibition [1]: 25.3% | inhibition [2]: 17.4% | inhibition [3]: 14%

COc1cccc(NC(=O)Nc2ccc(Nc3nc(C)cc(N4CCCC4)n3)cc2)c1
inhibition [1]: 1.91% | inhibition [2]: 1.07% | inhibition [3]: 1.4%

Cc1cc(N2CCN(CC3CCN(C)CC3)CC2)nc(Nc2ccc(Br)cc2)n1
inhibition [1]: 1.44% | inhibition [2]: 2.2% | inhibition [3]: 1.74%

COc1ccc(C=NN=c2cc[nH]c3ccccc23)c2ccccc12
inhibition [1]: 2.52% | inhibition [2]: 7.49% | inhibition [3]: 5.88%

CCc1cn2c3c(cc(C(=O)N[C@@H](Cc4cccc(Cl)c4)[C@H](O)CNC4CC4)cc13)N(C)S(=O)(=O)CC2
inhibition [1]: -0.47% | inhibition [2]: -1.46% | inhibition [3]: -2.88%

Oc1ccc(Cl)c2c1C(c1ccccc1)=NCC2
inhibition [1]: -1.17% | inhibition [2]: -0.25% | inhibition [3]: 1.69%

C=CCn1c(Sc2ccc(C#N)c([N+](=O)[O-])c2)nnc1-c1ccc(OC)cc1
inhibition [1]: 4.25% | inhibition [2]: 6.95% | inhibition [3]: 3.25%

O=C(Nc1cccc(-c2cccc(-c3nc4cc(C(F)(F)F)ccc4[nH]3)c2)c1)c1ccncc1
inhibition [1]: 5.04% | inhibition [2]: 7.47% | inhibition [3]: 2.56%

CN(C)Cc1cccc(-c2ccc3ccnc(N)c3c2)c1
inhibition [1]: 1.78% | inhibition [2]: 3.34% | inhibition [3]: 1.17%

Cc1nc(N)nc(N)c1-c1cc(Cl)c(Cl)c(Cl)c1
inhibition [1]: 0.4% | inhibition [2]: 0.89% | inhibition [3]: 1.22%

CS(=O)(=O)c1ccccc1CNC(=O)c1ccc(-c2cccc(-c3nc4cc(C(F)(F)F)ccc4[nH]3)c2)cc1
inhibition [1]: 2.96% | inhibition [2]: 2.74% | inhibition [3]: 2.22%

COc1ccc(CNCc2cccc(-c3ccc(-c4nc5cc(C(F)(F)F)ccc5[nH]4)cc3)c2)cc1
inhibition [1]: 7.79% | inhibition [2]: 6.65% | inhibition [3]: 6%

CC[C@H](C)CNC(=O)c1cccc(-c2ccc(CN3CCC(N4CCCC4)CC3)cc2)n1
inhibition [1]: 2.3% | inhibition [2]: 0.54% | inhibition [3]: 1.28%

CNC(=O)c1ccccc1Nc1nc(Nc2ccc(CCN3CCN(C)CC3)cc2)ncc1Cl
inhibition [1]: 74.6% | inhibition [2]: 74.2% | inhibition [3]: 56%

O=C(Nc1cccc(C2=NCCN2)c1)Nc1cccc(C2=NCCN2)c1
inhibition [1]: 1.69% | inhibition [2]: 5.37% | inhibition [3]: 1.1%
